About 2,100 (0.58%) of roughly 360,000 compounds were called active.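 Rule for the calls: active = inhibition above a per-plate cutoff, the mean of that plate's test compounds plus 3 SD (cut at about 27% in these data); inactive = the rest.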 Shown is part of a subset that was picked to be rich in actives.
target: Muscarinic acetylcholine receptor M5 (Homo sapiens) (UniProt P08912); experiment: CHRM5 blockers of acetylcholine calcium response – CHO cells, Fluo-8 calcium fluorescence, primary screen (AID 624040); conditions: CHO-hM5 cells, ACh EC80, at 3 µM, active compounds read high;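 note: 0% = acetylcholine EC80 with DMSO and 100% = DMSO without agonist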
Sequence (P08912 whole entry, looked up): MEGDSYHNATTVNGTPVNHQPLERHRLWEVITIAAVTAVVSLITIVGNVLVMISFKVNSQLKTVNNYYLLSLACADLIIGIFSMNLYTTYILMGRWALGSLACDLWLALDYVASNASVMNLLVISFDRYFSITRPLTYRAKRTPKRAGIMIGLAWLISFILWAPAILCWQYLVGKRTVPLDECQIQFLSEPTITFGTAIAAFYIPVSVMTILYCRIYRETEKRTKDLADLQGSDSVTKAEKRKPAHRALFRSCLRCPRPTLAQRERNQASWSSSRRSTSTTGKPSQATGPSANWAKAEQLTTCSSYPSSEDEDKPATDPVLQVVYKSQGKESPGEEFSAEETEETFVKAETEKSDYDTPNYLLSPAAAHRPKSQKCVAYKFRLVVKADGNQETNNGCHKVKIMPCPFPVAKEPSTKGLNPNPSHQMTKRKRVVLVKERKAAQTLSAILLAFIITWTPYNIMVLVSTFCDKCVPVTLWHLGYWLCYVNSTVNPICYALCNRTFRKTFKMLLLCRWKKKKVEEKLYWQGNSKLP

| Structure (SMILES) | inhibition |
| --- | --- |
| c1cc(-n2cnnn2)ccc1NC1=NCCC1 | -8.17% (inactive) |
| CC(=O)N1CC(C)c2scc(C)[n+]2-c2ccccc21 (centres undefined) | -1.76% (inactive) |
| CC1CCC2(CC1)NC(=O)N(Cc1nnc(-c3cccs3)o1)C2=O (centres undefined) | 8.17% (inactive) |
| N=c1n(Cc2ccc(Cl)cc2)c2ccccc2n1CC(O)c1ccco1 (centres undefined) | 2.61% (inactive) |
| CN(Cc1cn(Cc2ccc(C(F)(F)F)cc2)nn1)C1CN(Cc2cn(Cc3ccc(C(F)(F)F)cc3)nn2)S(=O)(=O)C1 (centres undefined) | 28.6% (active) |
| CN(C)CC/C=C1\c2ccccc2CSc2ccccc21 | 99.1% (active) |
| COc1cc(OC)c2ccc(=O)oc2c1C(CCN1CCN(c2ccccc2)CC1)c1ccc2c(c1)OCO2 (centres undefined) | 31.3% (active) |
| CCOc1ccc(CCN2C(=S)N([C@@H](CC(C)C)CN3CCC[C@@H]3CN3C(=S)NC[C@@H]3Cc3ccc(O)cc3)C[C@@H]2Cc2ccc(O)cc2)cc1 | 0.29% (inactive) |
| CCn1ncc(CNC(=O)C2(C)CC2(Br)Br)c1C (centres undefined) | 4.36% (inactive) |
| N#CC1(Nc2ccc3c4c(cccc24)CC3)CCCCC1 | 40.5% (active) |
| COc1ccccc1C(CNC(=O)c1ccc(C)c(S(=O)(=O)N2CCCCC2)c1)N(C)C (centres undefined) | 98.7% (active) |
| CC1=C(C)CC(C(=O)NNC(=O)c2csc3c2CCC(C(C)(C)C)C3)C(C(=O)O)C1 (centres undefined) | -0.27% (inactive) |
| CC(=O)CC(CC(=O)NC1CCCCC1)c1ccccc1 (centres undefined) | 8.42% (inactive) |
| O=C(NCc1ccccc1)C1=C[C@@H](C2CCCCC2)C[C@@H](OCc2ccc(CO)cc2)O1 | 15.6% (inactive) |
| CCC(C)(C)NC(=O)CN(C(=O)C(=O)Nc1ccc2c(c1)OCCO2)C(C)(C)CC | 1.43% (inactive) |
| Cc1cc2cc(CNC(=O)c3ccc(S(=O)(=O)N4CCOCC4)cc3)ccc2[nH]1 | 13.1% (inactive) |
| CN1CCC[C@@H]1CCO[C@](C)(c1ccccc1)c1ccc(Cl)cc1 | 98.5% (active) |
| COc1ccccc1NC(=O)CSc1nnc(-c2ccoc2C)n1CCc1ccccc1 | 6.68% (inactive) |
| O=C(OCc1nnc(-c2ccccc2)o1)c1cc(=O)[nH]c2ccccc12 | 6.31% (inactive) |
| Clc1ccc(C[n+]2cc(-c3ccc(Cl)cc3)n3c2CCC3)cc1 | 32.4% (active) |
| Cc1cccc(-n2c(Cc3cc(=O)[nH]c(=O)[nH]3)nnc2SC(C)C)c1 | -3.22% (inactive) |
| COc1ccc(C(=O)Cn2nnc(-c3ccc(N4CCOCC4)cc3)n2)cc1OC | 16.5% (inactive) |
| O=C(COC(=O)c1cccnc1Cl)Nc1ccc(S(=O)(=O)N2CCOCC2)cc1 | 13.3% (inactive) |
| Cc1ccc(C)c2[nH]c(=O)c(CCNC(=O)c3cccs3)cc12 | 2.31% (inactive) |
| COC(=O)c1c(-c2cccs2)csc1NC(=O)CSc1ncnc2sc(C)c(C)c12 | -0.42% (inactive) |
| C=CC1=C(C(=O)O)N2C(=O)[C@@H](NC(=O)/C(=N/OCC(=O)O)c3csc(N)n3)[C@H]2SC1 | -2.27% (inactive) |
| Cn1cccc1C(=O)N1CCc2ccccc2C1 | -2.44% (inactive) |
| CCOc1ccc(Br)cc1CSC(=N)N | 30.2% (active) |
| CCN1CCC(O)(/C=C/c2ccc(C)cc2)C(C(=O)/C=C/c2ccc(C)cc2)C1 (centres undefined) | 5.72% (inactive) |
